Compound activity: PubChem, National Center for Advancing Translational Sciences (NCATS)
Pf growth 96h – P. falciparum growth inhibition at 96 hour, primary screen for plastid delayed-death inhibitors. AID 504834. hit rate 6.9% among 320,000. Potency, µM (series often up to 28.7 µM), without a hit: at the top dose activity change, negative = inhibition, actives largely listed as inhibitors. P. falciparum luciferase reporter growth, 96 h; also: potency is read from the fitted curve at half-maximal effect; % is scaled to controls: 0 for no effect and ±100 for the full control effect
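P. falciparum expressing integrated firefly luciferase, in erythrocytes at 2% hematocrit, 0.05% parasitemia, incubated with compounds 96 h at 37 C, 5% CO2. Growth inhibition read as loss of luminescence; two-generation exposure targets delayed-death apicoplast inhibitors.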
Shiga toxin inh – inhibitors of Shiga toxin in Vero cells. Vero cells, Shiga toxin protein synthesis inhibition reporter. inhibition, % at 38.7 µM. hit rate 9.2% among 290,000. AID 2315; in the data active = inhibition mostly above about 28%, no sharp cut-off; inactive = mostly below about 43%; also: 0% is about no effect
HCMV antiviral – inhibitors of human cytomegalovirus | hit rate 4.5% among 410,000 | activity change, negative = inhibition, % at 57.5 µM | HFF cells, HCMV-luciferase reporter, 72 h; hits give low values; in the data active = activity change below about -60%; inconclusive = no clear call, values can overlap the other calls; inactive = above about -39%; also: % is scaled to controls: 0 for no effect and ±100 for the full control effect
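Compounds were evaluated in HFFs infected with an HCMV luciferase reporter virus (MOI 1 PFU/cell). Luciferase in lysates collected 72 h post infection served as the replication measure.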
Pf growth 48h – inhibits P. falciparum growth in the first generation, 48 h | P. falciparum luciferase growth in erythrocytes, 48 h | Potency, µM (doses to about 28.7 µM), for inactives: at the top dose activity change, negative = inhibition, hits mostly inhibitors | hit rate 5.9% among 310,000 | AID 504832; also: potency is read from the fitted curve at half-maximal effect; % is scaled to controls: 0 for no effect and ±100 for the full control effect
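Compounds are pin-transferred into medium, infected erythrocytes (2% hematocrit, 0.1% parasitemia final) are added, and plates sit one parasite generation at 37 C in 5% CO2. Detection reagent is then added and luminescence measured.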
CHX counter – counter-screen for Shiga toxin inhibitors: cycloheximide protein synthesis inhibition. hit rate 12% among 300,000. max response, %. cell reporter, cycloheximide protein synthesis inhibition counterscreen; in the data active = max response mostly above about 13%, no sharp cut-off; inactive = mostly below about 14%; also: read at 38.3 µM for the half of the compounds with a filed dose; 0% is about no effect
HCV inh – HCV inhibition; Huh7.5.1 HCVcc-Cre infection, luciferase reporter, 44 h; Potency, µM (doses to about 41.8 µM), without a hit: at the top dose activity change, negative = inhibition, hits mostly inhibitors; hit rate 3.4% among 340,000; also: potency is read from the fitted curve at half-maximal effect; % is scaled to controls: 0 for no effect and ±100 for the full control effect
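HCVcc-Cre virus at an moi near 0.5 was added right after compound to cells cultured 4 h from seeding (1,000 cells/well). Luciferase activity was determined 44 h later, 15 min after substrate addition at RT.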
* = called active by the depositor; i = inactive; ? = inconclusive; nt = no result shown; [ ] = another dose, or the depositor's remark. Sampled rows, rich in hits. Any-hit rate of the full collection: about 21%. Unless noted, calls follow the shape of the dose curve; as a rule, active = well fitted inhibition curve with a large enough effect; inconclusive = small, poorly fitted or top-dose-only effect, or another doubt; inactive = no such curve, though single readings can be large or run the other way.

SMILES	Pf growth 96h	Shiga toxin inh	HCMV antiviral	Pf growth 48h	CHX counter	HCV inh
CC12CC3CC(C)(C1)CC(C(=O)NC1=NCCS1)(C3)C2	12µM*	8	-27	nt	-1	16%
O=S(=O)(c1ccccc1)N1CCN=C1SCc1ccc(Cl)c(Cl)c1	?	-11	-74*	?	6	?
CCOc1ccccc1OCCC(=O)OCC(=O)Nc1c(C)cc(C)cc1C	-3%	nt	0	-3%	nt	4%
CC(=O)Nc1cccc(-c2csc(Nc3ncccn3)n2)c1	24%	91*	3	252%	43*	nt
O=C(Nc1ccc2cccnc2c1)c1ccc(Br)cc1	290%	nt	68	35%	24*	-27%
COc1ccccc1-c1nc(-c2cccc(C)c2)no1	?	122*	192	421%	46*	?
O=C(CCN1CCN(CCO)CC1)N1c2ccccc2Sc2ccc(C(F)(F)F)cc21	?	-9	35	?	-2	13µM*
Cc1ccccc1Nc1scc(-c2ccc(Cl)cc2)[n+]1-c1ccccc1C	?	36	-37	?	7	-7%
COc1ccc(/C=C/c2cc(-c3ccc(C)cc3)o[n+]2C)cc1	0.15µM*	-30	-104*	?	-2	?
COc1ccc(C(=O)Nc2cccc(C)n2)cc1S(=O)(=O)N1CCCc2ccccc21	nt	nt	-72*	nt	nt	2.5µM*
O=C1CCCN1C(=O)CSc1nnnn1-c1ccccc1	-24%	nt	-6	-24%	nt	6%
CCC1CCCCN1S(=O)(=O)c1ccc(NC(=O)c2cccnc2)cc1 (stereo not given)	26%	-7	-12	4%	22	nt
CC(C)(C)NS(=O)(=O)c1ccc(/C=C/C(=O)O)cc1	?	-15	7	5%	-5	11%
CCOC(=O)c1cc(S(=O)(=O)N2CCN(c3cc(Cl)ccc3C)CC2)[nH]n1	nt	nt	12	nt	nt	nt
Nc1ncnc(NCc2ccc(F)cc2)c1[N+](=O)[O-]	59%	-17	-72*	5%	-6	5%
O=[N+]([O-])c1cc(-c2cnc3ccccc3n2)ccc1Oc1ccc(Cl)cc1	?	39*	44	15%	38*	?
O=C(Nc1ccccn1)c1ccc(Br)s1	4%	nt	76	127%	40*	-10%
COCCN1CCN(C(=O)C2CCC(=O)N(CCc3ccccc3)C2)CC1 (stereo not given)	9.3µM*	-10	37	43%	1	nt
COc1ccc(OC)c(CCNC(=O)CSc2ccsc2[N+](=O)[O-])c1	-12%	2	10	?	12	?
Cc1[nH]c2ccccc2c1C(=O)CN1CCC(C)CC1	-35%	-10	3	-1%	-4	0%
CCN(CC)S(=O)(=O)c1ccc(/C=C/C(=O)Nc2ccc(F)cc2F)cc1	6.6µM*	64*	-69*	?	32*	?
Cc1cc(C)c(NC(=O)c2ccc3nccnc3c2)c(C)c1	3%	nt	-72*	?	nt	3%
COCc1cc(C)nc(OC)c1C(N)=O	5%	-7	-3	-8%	1	0%
CN(C)c1nc(-c2ccccc2)[n+](C)s1	23%	-16	45	12µM*	-6	8%
COc1cc(C2NCc3ccccc3-n3cccc32)ccc1O (stereo not given)	?	-5	16	2.6µM*	-1	5%
SMILES	Pf growth 96h	Shiga toxin inh	HCMV antiviral	Pf growth 48h	CHX counter	HCV inh
O=C(NCc1ccco1)c1ccc2c(c1)CCO2	4%	17	3	?	18	16%
COc1ccc(CNC(=O)CN(Cc2ccccc2)S(=O)(=O)c2ccc(Cl)cc2)cc1	?	8	-17	nt	3	10µM*
CN(CCc1ccccc1)Cc1c[nH]c2ccccc12	?	-13	-99*	?	1	0%
C/C(=N\NC(=O)Cn1cnc2ccccc21)c1cccs1	-14%	18	-35	5%	-4	-1%
Cc1ccc(-c2nc3ccccc3c(=O)o2)cc1	-15%	nt	209	56%	23*	3%
Cc1ccc(Nc2nc3nonc3[nH]c2=O)cc1	62%	58*	42	?	27*	9%
C(=NN1CCCCCC1)c1ccc2ccccc2n1	nt	nt	-92*	nt	nt	-1%
O=S(=O)(O)CC(S)CS (stereo not given)	-16%	nt	nt	2%	nt	nt
CCOC(=O)N1CCC(NC(=O)c2cc(COc3ccc(F)cc3Cl)on2)CC1	35%	5	-11	?	11	nt
COc1ccc(C(=O)NC2CCCc3c2cnn3-c2ccccc2F)o1 (stereo not given)	-10%	-9	?	?	10	4%
CC(O)c1nc2ccc(C(=O)O)cc2[nH]1 (stereo not given)	140%	3	-26	?	-2	13%
COc1cccc(C(=O)N(Cc2cc3cc(C)ccc3[nH]c2=O)C(C)C)c1	3.7µM*	8	-32	7.4µM*	-3	?
Cc1ccc(C(=O)OCC(=O)N2CCc3ccccc32)cc1	66%	152*	-8	142%	34*	14%
O=C1CSC2(CCN(CCCN3c4ccccc4Sc4ccc(Cl)cc43)CC2)N1	8.5µM*	nt	nt	?	nt	nt
N/C(=N\NC(=O)c1cccc(F)c1)c1cc2ccccc2oc1=O	-17%	34*	-10	?	26*	24%
NS(=O)(=O)c1cccc(NC(=O)Nc2ccccc2)c1	103%	26	20	2.1µM*	11*	6%
CC(=NNC(=O)c1ccc(NS(=O)(=O)c2cccs2)cc1)c1ccc(OCC(N)=O)cc1	nt	nt	19	nt	nt	7%
Cc1ccc(/C=C/c2onc(C)c2S(=O)(=O)N2CCC(C(=O)N(CCC(C)C)Cc3ccco3)CC2)cc1	nt	nt	-21	nt	nt	nt
COC(=O)C1=C(C(=O)OC)[C@@H]2Nc3ccccc3[C@@]23C[C@@H](C(=O)OC)N(C(=O)c2ccco2)C3=N1	nt	nt	3	nt	nt	51%
Cc1ccc(NC(=O)c2cc(S(=O)(=O)N(C)C)ccc2N2CCCC2)cc1S(=O)(=O)N(C)C	10µM*	nt	26	?	nt	?
O=C(Nc1ccc(C(F)(F)F)cc1)N1CCC(N2CCCCC2)CC1	nt	nt	50	nt	nt	nt
Cc1ccc(C(=O)Nc2ccc3c(c2)n(C)c(=O)c(=O)n3C)cc1	nt	nt	-20	nt	nt	nt
CC(=Nc1ccccc1)C1=C(O)CC(C)(C)CC1=O	?	45	-39	14%	22*	17%
O=C(CCc1ccc(S(=O)(=O)NCCc2ccccc2)cc1)N1CCN(Cc2ccc3c(c2)OCO3)CC1	?	-45	-89*	nt	-7	nt
C=CC(=O)N1CCCC(Nc2nc(Nc3ccc(N(C)C(=O)CC)cc3C)nc3nc[nH]c23)C1 (stereo not given)	nt	nt	9	nt	nt	-4%
NC(=S)Cc1nc2n(n1)Cc1ccccc1-2	-12%	-9	29	nt	-2	-7%
Cc1ccc(-n2ncc3c(NCc4ccccc4)ncnc32)cc1Cl	nt	nt	23	nt	nt	nt
